Data taken from PubChem BioAssay (NCATS).
Inconclusive results are not listed. Calls of active or inactive are those of the source. The call rests on the fitted dose curve; in most records, active means well fitted inhibition curve with a large enough effect; inconclusive means small, poorly fitted or top-dose-only effect; inactive means flat fitted curve, though single readings scatter.

Test system: HEK293
Assay: Cytotoxic Profiling of Annotated Libraries Using Quantitative High-Throughput Screening (AID 1296008); further: nearly all actives have a fitted effect of over 60% in size
Conditions: Five cell lines viability, CellTiter-Glo ATP luminescence, 48-72 h; max response: hits give low values
Description: Cell-based phenotypic screening is a commonly used approach to discover biological pathways, novel drug targets, chemical probes and high-quality hit-to-lead molecules. Many hits identified from high-throughput screening campaign are ruled out through a series of follow-up potency, selectivity/specificity, and cytotoxicity assays. Prioritization of molecules with little or no cytotoxicity for a more in-depth downstream evaluation influence the future direction of projects, so cytotoxicity profiling of the screening libraries at early stage is essential for increasing the likelihood of candidate success. […] For the annotated library, we also examined the primary targets and mechanistic pathways regularly associated with cell death. To our knowledge, this is the first study to use high-throughput screening to profile large libraries for cytotoxicity assessment in both normal and cancer cell lines. In summary, the results generated here constitutes a valuable resource for the scientific community and provides insight on identifying cytotoxic compounds with particular mechanisms of action, and prioritizing compounds with suitable cytotoxicity profile for further evaluation.
A pintool (Kalypsys) was used to transfer 23 nL of compound solution to the 1536-well assay plates. After 48 or 72 hr incubation at 37 degree Celsius, 5% CO2 and 95% humidity, 2.5 uL of CellTiter-Glo (Promega) was dispensed into each well using a dispenser (Aspect Automation, St. Paul, MN) with solenoid valves (Lee Valves, Westbrook CT). Plates were left at room temperature for 10 min before imaging the ATP-coupled luminescence using a ViewLux microplate imager (PerkinElmer, Waltham, MA).
On the % scale 0 is the no-effect control and ±100 the full control effect; potency means the concentration at half of the fitted maximal effect.

| Structure (SMILES) | max response | Potency |
| --- | --- | --- |
| O=C(CN1C(=O)C2(CCCC2)NCC1c1cc(F)cc(F)c1)Nc1ccc2c(c1)CC1(C2)C(=O)Nc2ncccc21 (stereo not given) | -6.98% (inactive) |  |
| CO[C@H]1/C=C/[C@@](C)(O)/C=C/C(=O)O[C@H](C)[C@@H](C)CC/C=C/1C | -82.6% (inactive) |  |
| CC(C)c1cccc2c(-c3ccccc3)cc(-c3ccc(-c4ccc(C(=O)O)cc4)[nH]3)nc12 | -107% (inactive) |  |
| CCOC(=O)Nc1cc(-c2ccc(C)c(NS(C)(=O)=O)c2)nn2c(C)nnc12 |  | 4.11 µM (active) |
| CC1=CC(=O)CC2C1(O)CCC(C)C21CC(c2ccoc2)OC1=O (stereo not given) | -14.1% (inactive) |  |
| Cc1cc(C)c(Nc2ccnc(Nc3ccc(C#N)cc3)n2)c(C)c1 |  | 5.17 µM (active) |
| COc1ccc(CCO[C@@H]2CCCC[C@H]2N2CC[C@@H](O)C2)cc1OC | 2.72% (inactive) |  |
| COC(=O)c1cc(OC)c(O[C@@H]2O[C@@H](C)[C@H](O)[C@@H](O)[C@H]2O)c(OC)c1 | -6.73% (inactive) |  |
| C=C(C)C(=O)OC1C(OC(C)=O)/C(C=O)=C\CC/C(CO)=C/C2OC(=O)C(=C)C21 (stereo not given) |  | 5.63 µM (active) |
| CO[C@H]1O[C@@H]2O[C@]3(C)CC[C@H]4[C@H](C)CC[C@@H]([C@H]1C)[C@@]24OO3 |  | 10.3 µM (active) |
| CCOCc1cc(OC)c(-c2ccc(C[C@H](NC(=O)c3c(F)cccc3F)C(=O)O)cc2)c(OC)c1 | -1.31% (inactive) |  |
| COC(=O)c1cc(OC)cc(OC)c1C(=O)c1c(OC)cc2c(c1O)C1CCCC(C)(O2)O1 (stereo not given) | -5.64% (inactive) |  |
| CC(=O)O[C@@H]1c2c(C)coc2C(=O)[C@@]23O[C@@H]2CC[C@H](C)[C@@]13C | 2.56% (inactive) |  |
| CC(C)c1cc(C(=O)N2CC[C@@H](NC(=O)C3CC3)C2)n[nH]1 | -9.12% (inactive) |  |
| NCc1ccc(Nc2ncc(F)c(Nc3ccccc3)n2)cc1 |  | 20.6 µM (active) |
| CC(C)S(=O)(=O)NC[C@H](C)c1ccc(NC(=O)c2cc(F)cc(F)c2)cc1 | -6.11% (inactive) |  |
| COC1C(CO)OC(n2cnc3c(=O)[nH]cnc32)C1O (stereo not given) | 0.852% (inactive) |  |
| CC/C=C\CC1C(=O)C=CC1(CCCCCCCC(=O)O)OC(C)=O (stereo not given) | 2.73% (inactive) |  |
| CC(C)(O)/C=C/CC(C)(O)C1C(O)CC2(C)C3CCC4C(C)(C)C(=O)CCC4(C)C3CCC12C (stereo not given) | 1.96% (inactive) |  |
| O=C1NC(Cc2ccccc2)C(=O)N2CCCC12 (stereo not given) | -1.73% (inactive) |  |

| Structure (SMILES) | max response | Potency |
| --- | --- | --- |
| CC(Oc1ccc2[nH]nc(/C=C/c3cnn(CCO)c3)c2c1)c1c(Cl)cncc1Cl (stereo not given) |  | 2.91 µM (active) |
| CC(C)(C)C(=O)CN1C(=O)[C@H](NC(=O)Nc2cccc(C(=O)O)c2)CN(C2CCCCC2)c2ccccc21 | 1.37% (inactive) |  |
| C[C@@H]1C[C@@H](O)[C@@]23CO[C@@H](O)[C@@H]2CCC[C@@H]3[C@@]12C[C@@H](c1ccoc1)OC2=O | -9.22% (inactive) |  |
| CC(O)CCC1C(CO[C@@H]2O[C@H](CO)[C@@H](O)[C@H](O)[C@H]2O)CC(O)CC1(C)C (stereo not given in full) | 1.92% (inactive) |  |
| COc1cc(/C=C/C(=O)O[C@H]2[C@H](O)[C@@H](CO)O[C@@]2(CO)O[C@H]2O[C@H](CO)[C@@H](O)[C@H](O)[C@H]2O)ccc1O | 0.588% (inactive) |  |
| CC(C)(C)NS(=O)(=O)c1cncc(-c2cc(F)c3nc(N)nn3c2)c1 | -1.27% (inactive) |  |
| C=C1CCC2C(C)(C)CCC[C@]2(C)[C@H]1C/C=C(\CO)C(=O)C(=O)O (stereo not given in full) | 1.79% (inactive) |  |
| C[C@@H]1O[C@@H](O[C@H]2[C@@H]3C=CO[C@@H](O[C@@H]4O[C@H](CO)[C@@H](O)[C@H](O)[C@H]4O)[C@@H]3[C@@]3(CO)O[C@@H]23)[C@H](OC(=O)/C=C/c2ccccc2)[C@H](O)[C@H]1O | -1.51% (inactive) |  |
| COc1cc2c3c(cc4ccccc4c3c1O)NC2=O | -10.3% (inactive) |  |
| CCCCc1ccc(C(=O)Nc2cc(-c3ccc(Cl)cc3)nn2-c2ccc(Cl)cc2)cc1 | -22.4% (inactive) |  |
| C=C1OC2CC(C(=O)O)C=CC2NC1=O (stereo not given) | 3.15% (inactive) |  |
| CC(=O)OC1C(=O)C2(C)C(O)CC3OCC3(OC(C)=O)C2C(OC(=O)c2ccccc2)C2(O)CC(OC(=O)C(O)C(NC(=O)c3ccccc3)c3ccccc3)C(C)=C1C2(C)C (stereo not given) |  | 0.0073 µM (active) |
| Cc1cc(OCc2nc(-c3ccccc3Cl)cs2)ccc1OCC(=O)O | -1.87% (inactive) |  |
| C[C@@H]1O[C@@H](O[C@@H]2[C@@H](O)[C@H](O[C@H]3[C@H](O[C@H]4CC[C@@]5(C)C(CC[C@]6(C)C5CC=C5[C@@H]7CC(C)(C)CC[C@]7(C(=O)O[C@@H]7O[C@H](CO)[C@@H](O)[C@H](O)[C@H]7O[C@@H]7O[C@@H](C)[C@H](O[C@@H]8O[C@@H](C)[C@H](O)[C@@H](O)[C@H]8O)[C@@H](O)[C@H]7O)CC[C@]56C)[C@@]4(C)CO)O[C@H](C(=O)O)[C@@H](O)[C@@H]3O)O[C@H](CO)[C@H]2O)[C@H](O)[C@H](O)[C@H]1O (stereo not given in full) | -2.3% (inactive) |  |
| COc1cc2ncnc(Nc3cccc(Cl)c3F)c2cc1OC(=O)N1CCN(C)C[C@H]1C | -115% (inactive) |  |
| CC1(C)CCCC2(C)C(C(=O)O)=CCC12 (stereo not given) | -1.36% (inactive) |  |
| C=C[C@]1(C)C[C@H](O)[C@@H]2[C@H](OC(=O)[C@@H]2C)C1/C(C)=C/O[C@@H]1O[C@H](CO)[C@@H](O)[C@H](O)[C@H]1O (stereo not given in full) | -0.606% (inactive) |  |
| CC1(C)CC2C=C(C(=O)O)C3COC(=O)C(O)(CO)C23C1 (stereo not given) | 4.03% (inactive) |  |
| Oc1ccc2nc(CN3CCC(Cc4ccccc4F)CC3)[nH]c2c1 | -10.9% (inactive) |  |
| CC1(C)C2CC(OC3OC(COC4OCC(O)(CO)C4O)C(O)C(O)C3O)C1(C)CC2O (stereo not given) | -3.81% (inactive) |  |
